Sampled rows, rich in hits. Any-hit rate of the full collection: about 11%.
SW480 rereplic – DNA re-replication induction in SW480 cells | SW480 DNA re-replication, Hoechst DNA content imaging, 48 h | Potency, µM (top dose mostly 46.1 µM), for the others: at the top dose re-replication activation, usual class: activators | 340,000 tested, 1.8% active | AID 624297; further: potency means the concentration at half of the fitted maximal effect; % of control where 0% means no effect; nearly all actives have a fitted effect of over 55% in size
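Readout is total intensity of Hoechst-stained nuclei, excited at 405 nm and collected at 500-530 nm. Compound treatment lasted 48 hr at 37 C in 5% CO2 before staining.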
IL-1B inflam inh – inflammasome signaling inhibition, IL-1 beta readout; THP-1 LPS/ATP IL-1B secretion, AlphaLISA, 16 h; stronger effect = lower value; activity change, % at 57.5 µM; 360,000 tested, 4.7% active; AID 743279; in the data active means activity change below about -50%; inconclusive means mostly about -30% to -49%; further: on the % scale 0 is the no-effect control and ±100 the full control effect
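Secreted IL-1B measured by AlphaLISA bead assay after 16 h compound exposure of THP-1 cells; compounds (final up to 57.5 uM) added 1 h before LPS (250 ng/mL) and ATP (1.25 mM) stimulation; lower signal means less secretion.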
RORg inh – ROR gamma (mouse) transcription inhibition | Potency, µM (doses to about 53.6 µM), for the others: at the top dose activity change, negative = inhibition, usual class: inhibitors | Drosophila S2 Gal4-RORgamma UAS-luciferase reporter, 20 h | 310,000 tested, 5.4% active | P51450 | AID 2551; further: potency means the concentration at half of the fitted maximal effect; on the % scale 0 is the no-effect control and ±100 the full control effect; nearly all actives have a fitted effect of over 60% in size
Target sequence (P51450 whole entry, looked up, the tested form may be a part): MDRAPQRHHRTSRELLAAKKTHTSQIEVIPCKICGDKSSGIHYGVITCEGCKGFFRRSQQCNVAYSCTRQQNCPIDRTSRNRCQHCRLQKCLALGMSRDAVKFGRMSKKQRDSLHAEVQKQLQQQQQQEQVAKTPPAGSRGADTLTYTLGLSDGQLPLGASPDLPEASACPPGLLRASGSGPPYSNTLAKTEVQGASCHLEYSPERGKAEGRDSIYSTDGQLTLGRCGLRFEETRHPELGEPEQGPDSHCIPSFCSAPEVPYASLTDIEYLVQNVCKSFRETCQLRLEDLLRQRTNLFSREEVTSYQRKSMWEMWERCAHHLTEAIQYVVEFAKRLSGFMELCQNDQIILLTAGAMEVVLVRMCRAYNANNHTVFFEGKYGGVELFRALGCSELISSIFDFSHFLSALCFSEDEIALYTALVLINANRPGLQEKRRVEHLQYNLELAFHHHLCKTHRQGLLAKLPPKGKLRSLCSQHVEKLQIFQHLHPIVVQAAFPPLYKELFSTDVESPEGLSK
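ROR gamma transcriptional activity was tracked as Gal4-UAS luciferase output in stably transfected Drosophila Schneider cells, with compound added 1 hr before 700 uM copper sulfate induction and a 20 hr ambient-temperature incubation.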
MCF10A rereplic – DNA re-replication induction in MCF 10a cells | MCF 10A DNA re-replication, Hoechst nuclear intensity, 48 h | Potency, µM (doses to about 46.1 µM), for the others: at the highest dose activity, positive = re-replication, actives largely listed as activators | 350,000 tested, 2.9% active; further: potency means the concentration at half of the fitted maximal effect; % of control where 0% means no effect; nearly all actives have a fitted effect of over 50% in size
VP16 counter – Gal4-VP16 reporter inhibition counter-screen; 310,000 tested, 3.5% active; Potency, µM (titrated, usually from 53.6 µM), inactives show top-dose activity, negative = inhibition, most hits filed as inhibitors; AID 2546; Drosophila S2 Gal4-VP16 UAS-luciferase, luminescence, 20 h;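 further: Gal4-VP16 expression switched on by copper sulfate through the metallothionein promoter; potency means the concentration at half of the fitted maximal effect; on the % scale 0 is the no-effect control and ±100 the full control effect; nearly all actives have a fitted effect of over 50% in size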
Starred values were filed as active, the others as inactive; ? = inconclusive; · = not tested or not shown; [ ] = remark or other dose. Unless noted, the call rests on the fitted dose curve; in most records, active means well fitted curve in the direction sought with a large enough effect; inconclusive means small, poorly fitted or top-dose-only effect, or another doubt; inactive means no such curve, though single readings can be large; an effect the other way counts as inactive or inconclusive.

SMILES | SW480 rereplic | IL-1B inflam inh | RORg inh | MCF10A rereplic | VP16 counter
Cc1cccc(NC(=S)NCCc2ccc3c(c2)OCCO3)c1C | -4.2% | -24.4 | 3.98µM* | 4.2% | ?
COc1ccc(CN2C(=O)C(CC(=O)NCCc3ccccn3)CC(C(=O)N(C)C)=C2C)cc1 (configuration not stated) | · | 3.4 | · | · | ·
COc1ccc(-c2nc(-c3ccccc3)oc2Nc2ccccc2C)cc1 | · | · | -0.3% | · | 0.9%
O=C(Sc1ccc(Cl)cc1)c1ccccn1 | -6.1% | -82.6* | · | 9.4% | ·
CCCn1c(C2CCCN2c2nc(-c3cccc(Br)c3)cs2)nc2cc(Cl)c(Cl)cc21 (configuration not stated) | ? | -5.6 | 2.51µM* | ? | 5.62µM*
O=C(O)c1cc(C(=O)O)c(C(=O)N(Cc2cccc(Oc3ccccc3)c2)[C@H]2CCCc3ccccc32)cc1C(=O)O | · | · | 1.6% | · | 2.9%
Cc1ccc(OCCCN2C(=O)C(=O)c3cccc(C)c32)cc1 | -0.6%[9.22 µM] | 13.8 | 7.94µM* | ? | 12.6µM*
Cc1ccc(N(C)S(=O)(=O)c2cccc(C(=O)N(C)Cc3cnn(-c4ccccc4)c3)c2)cc1 | ? | -80.9* | · | 20.6µM* | ·
O=C(c1ccc2c(Cl)c3c(nc2c1)CCCC3)N1CCC(N2CCCCC2)CC1 | ? | -69.4* | 11.5% | 14.6% | -13.4%
C=CCOc1c(Br)cc(CNn2cn[nH]c2=S)cc1OC | -0.4% | 9.4 | 10µM* | 8.6% | -2.3%
CCCCCNCc1ccc(Br)cc1 | ? | ? | 10.9% | 26.8% | 6.3%
CCC(NC(=O)C1C2C=CC(C2)C1C(=O)O)c1ccc(C)cc1 (configuration not stated) | -40.2% | 5.1 | -17.3% | -6.0% | 2.6%
Cc1ccc(NCc2n[nH]c(=S)n2Cc2ccccc2)cc1Cl | -7.0% | -10.2 | 3.98µM* | 21.3% | ?
CN(C)c1ccc(CNC(=O)C2Cc3c(-c4cccc(C(N)=O)c4)ccnc3O2)cc1 (configuration not stated) | · | -12.9 | · | · | ·
COC(=O)N1CC=CC1(C)C(=O)O (configuration not stated) | · | · | -5.3% | · | 3.8%
CC(C)CC1OC(C)Cc2[nH][nH]c(=O)c21 (configuration not stated) | · | -5.5 | · | · | ·
Cc1cc(Cl)c(O)c(-n2nc3ccccc3n2)c1 | -6.5% | 2.6 | 23.6% | 2.1% | -10.9%
CCCCC(=O)Nc1nn(CCC)c2nc3ccccc3cc12 | ? | -6.9 | -21.5% | ? | -12.5%
CCCc1ccccc1OCCNS(=O)(=O)c1cc2c(cc1C)OCC(=O)N2 | 2.7% | -98.6* | 15.8% | 2.4% | ?
CCOC(=O)C1CCN(S(=O)(=O)c2ccc(OC)c(C(=O)N3CCCCC3)c2)CC1 | 1.8% | -1.9 | 0.8% | -5.8% | 0.8%
Cc1ccc(-c2csc(C(O)c3cccc(Cl)c3)n2)cc1C (configuration not stated) | · | -7.1 | · | · | ·
COc1ccc(-c2nnc(SCC(=O)NC(=O)NCc3ccco3)o2)cc1 | -4.1% | 54.8 | 7.94µM* | 8.8% | ?
CCN(C(=O)COC(=O)Cc1coc2cc(C)ccc12)c1c(N)n(Cc2ccccc2)c(=O)[nH]c1=O | -0.9% | 2.0 | · | 9.2% | ·
CCOc1ccc(C(=O)Nc2ccc(N3CCN(C(C)=O)CC3)cc2)cc1[N+](=O)[O-] | 18.3% | -1.0 | 11.7% | -2.3% | -0.3%
Cc1ccc(C2CC2c2n[nH]c(=S)n2-c2cccc(C)c2)cc1 (configuration not stated) | ? | 38.1 | 3.16µM* | ? | 6.31µM*
CSc1nsc(/C=C/Nc2ccc(O)cc2C)c1C#N | 23.1µM* | -4.7 | ? | ? | -2.3%
Cn1nccc1C(=O)NC1CCCc2c1cnn2-c1ccc(C(C)(C)C)cc1 (configuration not stated) | ? | -2.9 | ? | 18.4µM* | 2.51µM*
CC(C)(C)C(=O)NC(=S)Nc1ccccn1 | -1.4% | -3.3 | 12.6µM* | -9.1% | ?

Screens as filed in PubChem BioAssay.
